Test results as given in ChEMBL document CHEMBL1157539, “Thousands of chemical starting points for antimalarial lead identification” (Nature, 2010).

What was measured:
Type in all cases: functional
Plasmodium falciparum [1] = experiment: GSK_TCMDC: Inhibition of Plasmodium falciparum 3D7 in whole red blood cells, using parasite LDH activity as an index of growth. Test compounds present at 2uM
Plasmodium falciparum [2] = experiment: GSK_TCMDC: Inhibition of Plasmodium falciparum Dd2 in whole red blood cells, using parasite LDH activity as an index of growth. Test compounds present at 2uM
HepG2 = experiment: GSK_TCMDC: Percent inhibition of human HepG2 cell line. Test compounds present at 10uM.

`CCCCn1c(=N)c(C(=O)NCc2cccnc2)cc2c(=O)n3cccc(C)c3nc21` was tested, and the Inhibition (Plasmodium falciparum [1]) was 100%, the Inhibition (Plasmodium falciparum [2]) was 47% and the Inhibition (HepG2) was 7%.

Compound `Fc1cccc(CNc2ncc(-c3ccsc3)c(-c3nccs3)n2)c1` has an Inhibition (Plasmodium falciparum [1]) of 91%, an Inhibition (Plasmodium falciparum [2]) of 85% and an Inhibition (HepG2) of 15%.

`CCN1CCC(N(Cc2ccc(-c3ccc(C(F)(F)F)cc3)cc2)C(=O)Cn2c(CCc3cccc(F)c3F)cc(=O)c3c2CCCC3)CC1.O=C(O)C(O)C(O)C(=O)O` showed an Inhibition (Plasmodium falciparum [1]) of 100%, an Inhibition (Plasmodium falciparum [2]) of 96% and an Inhibition (HepG2) of 55%.

`Cc1cc(CN2CC[C@H](NC(=O)c3ccc(Cl)c(Cl)c3)C2)ccc1OCCN1CCNCC1.O=C(O)C(F)(F)F` gave an Inhibition (Plasmodium falciparum [1]) of 94%, an Inhibition (Plasmodium falciparum [2]) of 1% and an Inhibition (HepG2) of 15%.

`CC(CN1CCN(C)CC1)C(=O)Nc1ccc(-c2cccc(-c3nc4ccccc4[nH]3)c2)cc1` (stereo not given) showed an Inhibition (Plasmodium falciparum [1]) of 94%, an Inhibition (Plasmodium falciparum [2]) of 81% and an Inhibition (HepG2) of 4%.

In the case of `COc1ccc2nc(C)cc(Nc3ccc(Cl)cc3)c2c1`, the Inhibition (Plasmodium falciparum [1]) is reported as 89%, the Inhibition (Plasmodium falciparum [2]) is reported as 3% and the Inhibition (HepG2) is reported as 10%.

For `O=C(/C=C/c1ccc(Cl)cc1)NCCCCCN1CCCN(C(=O)Nc2ccc(Cl)c(C(F)(F)F)c2)CC1`, the Inhibition (Plasmodium falciparum [1]) was 95%, the Inhibition (Plasmodium falciparum [2]) was 1% and the Inhibition (HepG2) was 54%.

`O=C(NCCCCN1CCC(c2nc3ccccc3s2)CC1)c1cc2ccccc2[nH]1` was tested, and the Inhibition (Plasmodium falciparum [1]) was 86%, the Inhibition (Plasmodium falciparum [2]) was 64% and the Inhibition (HepG2) was 43%.

Work on `CC(C)c1ccc(CN2CCC(NC(=O)c3ccc(-c4ccccc4F)s3)CC2)cc1.O=C(O)C(F)(F)F` yielded an Inhibition (Plasmodium falciparum [1]) of 81%, an Inhibition (Plasmodium falciparum [2]) of 13% and an Inhibition (HepG2) of 46%.

In the case of `O=C(NC1CCN(Cc2ccc(O)cc2)CC1)c1ccc(Cl)c(Cl)c1.O=C(O)C(F)(F)F`, the Inhibition (Plasmodium falciparum [1]) is reported as 95%, the Inhibition (Plasmodium falciparum [2]) is reported as 3% and the Inhibition (HepG2) is reported as 1%.
